FLuc inh: Firefly luciferase inhibition profiling of diverse chemical library using quantitative high-throughput screening. Luciferin 4-monooxygenase (Photinus pyralis), P08659. purified P. pyralis luciferase, luminescence, biochemical. Potency, µM (highest dose often 115 µM), usual class: inhibitors. 76,000 tested, 2.5% active. AID 1347043, 2019; also: % is scaled to controls: 0 for no effect and ±100 for the full control effect; nearly all actives have a fitted effect of over 65% in size
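Luminescence read by CCD imaging after purified firefly luciferase (10nM final) was added to substrate buffer holding 10uM D-luciferin and 10uM ATP, pH 7.5, pre-dosed with compound.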
NPR1 antag: Natriuretic polypeptide receptor (hNpr1) antagonism - Primary qHTS; Potency, µM (titrated, usually from 46.3 µM), without a hit: at the top dose activity change, negative = inhibition, usual class: inhibitors; Atrial natriuretic peptide receptor 1 (Homo sapiens), P16066; 76,000 tested, 1.6% active; AID 1347048, 2019; HEK293 hNpr1 GloSensor cGMP, ANP-stimulated luminescence; calls by dose curve; also: % is scaled to controls: 0 for no effect and ±100 for the full control effect; nearly all actives have a fitted effect of over 60% in size
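Compound pre-incubated 30 min at room temperature on GloSensor-loaded HEK293 cells stably carrying hNpr1 and the pGS-40F cGMP biosensor. Stimulation uses hNppA at 0.1 nM final; luminescence is taken at baseline and 20 min post-agonist.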
3T3 cytotox: Cytotoxic Profiling in NIH 3T3 Cell Line of Diverse Libraries Using Quantitative High-Throughput Screening; NIH 3T3 viability, CellTiter-Glo ATP luminescence, 48-72 h; Potency, µM (doses to about 96.7 µM), for inactives: top-dose activity change, negative = cytotoxicity, usual class: inhibitors; 94,000 tested, 4.3% active; AID 1345082, 2018; also: % is scaled to controls: 0 for no effect and ±100 for the full control effect; nearly all actives have a fitted effect of over 55% in size
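Cytotoxicity is measured as loss of cellular ATP: NIH 3T3 cells (400/well) are exposed to compound for 48 or 72 hr at 37 °C, then CellTiter-Glo luminescence is imaged after 10 min at room temperature.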
HEK293 tox: Cytotoxic Profiling in HEK 293 Cell Line of Diverse Libraries Using Quantitative High-Throughput Screening. AID 1345083, 2018. 94,000 tested, 6.6% active. HEK 293 viability, ATP luminescence (CellTiter-Glo), 48-72 h. Potency, µM (titrated, usually from 115 µM), for inactives: at the highest dose activity change, negative = cytotoxicity, hits mostly inhibitors; also: % is scaled to controls: 0 for no effect and ±100 for the full control effect; nearly all actives have a fitted effect of over 60% in size
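250 HEK 293 cells/well; compound by pintool; incubated 48 or 72 hr at 37 degree Celsius; CellTiter-Glo added, 10 min RT, luminescence imaged.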
Npr1 antag conf: Natriuretic polypeptide receptor (hNpr1) antagonism - Confirmation. shares compounds with NPR1 antag. HEK293 hNpr1 cGMP GloSensor luminescence, ANP-stimulated. Potency, µM (top dose mostly 57.6 µM), without a hit: at the top dose activity change, negative = inhibition, most hits filed as inhibitors. 1,400 tested, 76% active. AID 1347044, 2019; calls by dose curve; also: nearly all actives have a fitted effect of over 70% in size
NPR2 antag: Natriuretic polypeptide receptor (hNpr2) antagonism - Subtype selectivity assay. shares compounds with NPR1 antag. HEK293 hNpr2 GloSensor cGMP luminescence, CNP-stimulated. Potency, µM (doses to about 57.6 µM), inactives show at the top dose activity change, negative = inhibition, most hits filed as inhibitors. 1,400 tested, 67% active; calls by dose curve; also: nearly all actives have a fitted effect of over 70% in size
Target sequence (P20594 whole entry, looked up): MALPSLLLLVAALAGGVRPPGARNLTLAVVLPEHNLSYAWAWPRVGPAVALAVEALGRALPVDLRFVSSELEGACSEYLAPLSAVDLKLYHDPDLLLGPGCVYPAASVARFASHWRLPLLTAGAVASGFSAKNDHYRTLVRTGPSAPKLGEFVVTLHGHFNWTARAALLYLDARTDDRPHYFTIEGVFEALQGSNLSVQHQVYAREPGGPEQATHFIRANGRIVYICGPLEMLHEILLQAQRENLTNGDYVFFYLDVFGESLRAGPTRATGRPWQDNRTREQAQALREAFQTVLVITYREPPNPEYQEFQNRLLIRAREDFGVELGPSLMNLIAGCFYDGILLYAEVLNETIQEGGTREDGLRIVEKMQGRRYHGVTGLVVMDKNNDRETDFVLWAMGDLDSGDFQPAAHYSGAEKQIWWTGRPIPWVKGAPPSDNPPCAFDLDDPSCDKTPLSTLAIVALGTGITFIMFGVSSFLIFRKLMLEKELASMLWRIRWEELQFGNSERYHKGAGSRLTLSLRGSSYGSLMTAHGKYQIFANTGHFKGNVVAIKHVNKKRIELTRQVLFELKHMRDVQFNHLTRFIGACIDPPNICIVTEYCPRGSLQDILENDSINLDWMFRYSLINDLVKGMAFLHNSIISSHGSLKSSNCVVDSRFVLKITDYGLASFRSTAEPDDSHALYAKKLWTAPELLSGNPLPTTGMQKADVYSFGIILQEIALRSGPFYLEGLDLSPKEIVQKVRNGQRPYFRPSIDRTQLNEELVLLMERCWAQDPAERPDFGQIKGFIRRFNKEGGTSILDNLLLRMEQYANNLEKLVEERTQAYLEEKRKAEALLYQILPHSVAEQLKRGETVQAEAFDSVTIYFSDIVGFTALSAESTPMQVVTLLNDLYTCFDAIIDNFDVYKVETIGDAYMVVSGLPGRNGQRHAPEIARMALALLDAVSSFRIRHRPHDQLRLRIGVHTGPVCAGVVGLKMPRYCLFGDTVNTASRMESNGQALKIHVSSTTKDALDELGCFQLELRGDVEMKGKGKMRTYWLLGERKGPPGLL
FLuc counter: Natriuretic polypeptide receptor (hNpr1) antagonism - Confirmation firefly luciferase (FLuc) inhibition counterscreen | shares compounds with NPR1 antag | purified FLuc enzyme, luminescence, Km substrate | Potency, µM (series often up to 57.6 µM), for the others: top-dose activity change, negative = inhibition, actives largely listed as inhibitors | 1,400 tested, 0.7% active; also: 0% is about no effect
GloSensor ctrl: Natriuretic polypeptide receptor (hNpr1) antagonism - Counterscreen GloSensor control cell line; shares compounds with NPR1 antag; 1,400 tested, 69% active; HEK293 GloSensor cGMP, SNP-stimulated, luminescence; Potency, µM (highest dose often 57.6 µM), for the others: at the highest dose activity change, negative = inhibition, hits mostly inhibitors; calls by dose curve; also: % is scaled to controls: 0 for no effect and ±100 for the full control effect; nearly all actives have a fitted effect of over 70% in size
The depositor's hits bear a star; i = inactive; ? = inconclusive; nt = no result given; [ ] = another dose, or the depositor's remark. The list is not random: actives were taken first. Their share in the collection is about 11%. Unless noted, calls follow the shape of the dose curve; as a rule, active = well fitted curve in the direction sought with a large enough effect; inconclusive = small, poorly fitted or top-dose-only effect, or another doubt; inactive = no such curve, though single readings can be large; an effect the other way counts as inactive or inconclusive. Potency is read from the fitted curve at half-maximal effect.

SMILES	FLuc inh	NPR1 antag	3T3 cytotox	HEK293 tox	Npr1 antag conf	NPR2 antag	FLuc counter	GloSensor ctrl
Cc1cc(CNC(=O)c2ccc3c(c2)n(CC2CC2)c(=O)n3C2CCCCC2)on1	i	5.6µM*	?	-22%	14µM*	4.8µM*	-2%	-6%
CC(O)CNS(=O)(=O)c1cccc(C(=O)Nc2cccc3c2CCC3)c1 (centres undefined)	i	7%	-26%	-1%	nt	nt	nt	nt
Cc1ccc(-c2noc(CCCC(=O)N3CCC(CCOc4ccccc4F)C3)n2)cc1 (centres undefined)	i	4.5µM*	?	?	17µM*	19µM*	-3%	15µM*
CC(C)c1ccc(NC(=O)N[C@H]2CO[C@H]3[C@@H]2OC[C@H]3OC(=O)Nc2ccc(Oc3ccccc3)cc2)cc1	i	?	?	?	19µM*	19µM*	0%	19µM*
O=C(NCCc1ccccc1)C1CCN(C(=O)c2ncn3c2COC(c2ccc(Cl)cc2)C3)CC1 (centres undefined)	?	-2%	4%	-7%	nt	nt	nt	nt
CCOCC(=O)N1CCCN(S(C)(=O)=O)c2ccccc21	i	4%	4%	i	nt	nt	nt	nt
CCOc1ccc(CC(=O)NCCn2ccn3nc(-c4cccc(OC)c4)cc3c2=O)cc1	?	-8%	?	?	nt	nt	nt	nt
Cc1ccc(S(=O)(=O)N2CCc3c(C(=O)NCc4ccccn4)cccc32)cc1	i	11µM*	?	?	24µM*	24µM*	-7%	31µM*
O=C(C1CC1)N1CCC(n2cc(-c3nc(-c4ccccc4)no3)nn2)CC1	i	?	?	?	?	?	-22%	?
CCn1c2c(c(=O)n1Cc1ccccc1)CCN(C(=O)c1scnc1C)C2	i	3%[70.6 µM]	?	i	nt	nt	nt	nt
COc1nccc(N2CCC(CC(=O)N3CCCN(c4ncccn4)CC3)CC2)n1	i	22µM*	-31%	?	24µM*	?	3%	?
CN(Cc1cccc2cnccc12)C(=O)c1cc(COc2ccc(F)cc2F)on1	i	11µM*	?	?	24µM*	22µM*	-1%	19µM*
C#CCNC(=O)c1cc(C(C)(C)C)c2cccn2n1	nt	nt	-16%[138 µM]	-30%[172 µM]	nt	nt	nt	nt
Brc1ccc(CN2CCC(c3nc4ccncc4[nH]3)C2)cc1 (centres undefined)	i	11µM*	?	?	24µM*	22µM*	-1%	?
COc1ccc(CC(=O)NC2CCCN(c3cc(-c4ccc(Cl)cc4)[nH]n3)C2)cc1OC (centres undefined)	i	11µM*	?	22µM*	24µM*	15µM*	1%	24µM*
O=C(COc1ccccc1)N1CCC(Cc2nc(-c3ccncc3)n[nH]2)CC1	i	2%	-30%	-5%	nt	nt	nt	nt
CCN1C(=O)CN(C(=O)C2CCCCC2)CC12CCOCC2	nt	nt	-27%	-5%	nt	nt	nt	nt
CCOCCCNC(=O)N1CCc2c(c(-c3nncn3Cc3ccccc3)nn2C)C1	i	4%	-3%	i	nt	nt	nt	nt
CC1CCN(c2ccc(CNC(=O)C3CCCN(Cc4ccncc4)CCC(=O)NCC3)cc2)CC1 (centres undefined)	i	1%	?	?	nt	nt	nt	nt
COCC1CN(C2CCC2)CC12CCN(C(=O)NCCc1ccccc1)CC2 (centres undefined)	i	-23%	?	?	-13%	-15%	4%	-11%
O=C(Cc1c[nH]c2ncc(-c3ccccc3C(F)(F)F)cc12)NCc1cccnc1	i	7.9µM*	?	?	16µM*	20µM*	-2%[86.2 µM]	16µM*
CN1CCC(NC[C@H]2O[C@H](Cc3cc(-c4cccc(O)c4)on3)CC[C@@H]2O)CC1	i	?	-2%[174 µM]	0%[172 µM]	?	-27%[86.2 µM]	-13%[86.2 µM]	?
COc1ccc(-c2ccc(C(=O)NCc3cccc(C(F)(F)F)c3)cc2)nn1	nt	nt	-18%	-17%	nt	nt	nt	nt
O=C1[C@@H]2C[C@@H](CN2Cc2ccc3c(c2)OCO3)Oc2ccccc2N1CC1CC1	i	-11%[70.6 µM]	?	?	nt	nt	nt	nt
O=C(Nc1ccc(Cl)cc1Cl)c1c[nH]c2cccnc12	nt	nt	?	?	21µM*	14µM*	0.96µM*	?
SMILES	FLuc inh	NPR1 antag	3T3 cytotox	HEK293 tox	Npr1 antag conf	NPR2 antag	FLuc counter	GloSensor ctrl
CC1=NS(=O)(=O)N(C)C=C1C(=O)OCc1nc(-c2ccc(C(F)(F)F)cc2)no1	i	10µM*	?	40µM*	9.7µM*	11µM*	0%	9.7µM*
O=C1N[C@H](CC(=O)N2CCN(c3ccc(C(F)(F)F)cn3)CC2)C(=O)Nc2ccccc21	i	?	-15%	?	?	?	-1%	?
O=C(Nc1ccc(Cl)nc1)c1ccn2nccc2c1	i	-20%[70.6 µM]	-7%[138 µM]	-2%[172 µM]	nt	nt	nt	nt
COc1ccccc1-c1ncc2c(n1)OCCN(Cc1ccc(F)cc1F)C2=O	i	-3%[70.6 µM]	?	-35%[172 µM]	nt	nt	nt	nt
O=C(CC1CCCC1)N1CCCCCC1c1nnc(-c2ccccc2)o1 (centres undefined)	i	2%	?	?	nt	nt	nt	nt
COc1ccc(-c2ccc(C(=O)N3CCN([S+](C)(=O)[O-])CC3)cc2)nn1	nt	nt	-3%	-5%	nt	nt	nt	nt
Cc1nn2c(c1-c1ccccc1OCc1ccccc1)N(C(=O)CCc1cccnc1)CCC2	i	?	?	?	?	?	4%	-2%
Cc1cn2nc(C(=O)NCCC3=CCCCC3)cc2c(N2CCCC2)n1	i	16%	?	-22%	nt	nt	nt	nt
COc1ccc2ccc(OCc3nc(C(=O)N4CCCC(C(N)=O)C4)co3)cc2c1 (centres undefined)	i	11µM*	?	?	14µM*	19µM*	-19%	11µM*

Screening data from PubChem BioAssay.
